According to PMC4081100, “A DNA-binding-site landscape and regulatory network analysis for NAC transcription factors in Arabidopsis thaliana”:

Legend:
Test in all cases: universal protein binding microarray (PBM); transcription factors of Arabidopsis thaliana; high values mean tight binding
GST-NTL6(1-168) = GST-NTL6(1-168) (Arabidopsis thaliana, UniProt Q9SCK6 1-168); settings: protein: recombinant; tags: GST; chain copies: 2; dsDNA, one strand shown
Summary of the method: (§1)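 GST-tagged proteins (NAC-domain, full-length or DNA-binding-domain) were induced in cells, with zinc acetate supplied for zinc-finger proteins, then purified on glutathione–Sepharose 4B. Each was tested in duplicate at 200 to 500 nM final on custom all-10-mer Agilent 4 × 180K arrays rendered double-stranded by primer extension. The binding value is the normalised enrichment score (E-score) across gapped and ungapped 8-mers.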

GST-ATAF1 NAC domain = molecular target: T1, GST-ATAF1 NAC domain (Arabidopsis thaliana, UniProt Q39013 7-158); settings: protein: recombinant; tags: GST; chain copies: 2; dsDNA, one strand shown
T1 sequence: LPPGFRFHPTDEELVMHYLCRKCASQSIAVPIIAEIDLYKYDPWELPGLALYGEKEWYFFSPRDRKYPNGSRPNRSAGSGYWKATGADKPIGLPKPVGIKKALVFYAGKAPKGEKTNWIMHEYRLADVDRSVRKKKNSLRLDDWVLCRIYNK
Summary of the method: as §1

[1] = molecular target: T2, GST-ANAC092(1-285) full length (Arabidopsis thaliana, UniProt Q9FKA0 1-285); settings: protein: recombinant; tags: GST; chain copies: 2; dsDNA, one strand shown
T2 sequence: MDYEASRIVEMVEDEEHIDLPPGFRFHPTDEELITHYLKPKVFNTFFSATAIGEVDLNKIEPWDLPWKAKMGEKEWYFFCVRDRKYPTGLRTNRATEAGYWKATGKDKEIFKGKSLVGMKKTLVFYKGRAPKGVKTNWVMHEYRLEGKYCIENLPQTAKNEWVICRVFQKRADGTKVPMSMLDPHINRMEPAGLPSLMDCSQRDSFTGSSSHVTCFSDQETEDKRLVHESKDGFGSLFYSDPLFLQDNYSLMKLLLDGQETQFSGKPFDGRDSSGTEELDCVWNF
Summary of the method: as §1

GST-SND1(1-203) = molecular target: T3, GST-SND1(1-203) (Arabidopsis thaliana, UniProt Q9LPI7 1-203); settings: protein: recombinant; tags: GST; chain copies: 2; dsDNA, one strand shown
T3 sequence: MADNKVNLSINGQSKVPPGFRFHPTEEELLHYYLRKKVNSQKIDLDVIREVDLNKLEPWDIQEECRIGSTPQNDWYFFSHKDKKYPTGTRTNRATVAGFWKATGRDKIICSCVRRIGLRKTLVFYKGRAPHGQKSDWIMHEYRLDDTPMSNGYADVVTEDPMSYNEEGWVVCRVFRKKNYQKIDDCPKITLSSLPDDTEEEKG
Summary of the method: as §1

GST-VND3 NAC domain = molecular target: T4, GST-VND3 NAC domain (Arabidopsis thaliana, UniProt Q9FH59 12-162); settings: protein: recombinant; tags: GST; chain copies: 2; dsDNA, one strand shown
T4 sequence: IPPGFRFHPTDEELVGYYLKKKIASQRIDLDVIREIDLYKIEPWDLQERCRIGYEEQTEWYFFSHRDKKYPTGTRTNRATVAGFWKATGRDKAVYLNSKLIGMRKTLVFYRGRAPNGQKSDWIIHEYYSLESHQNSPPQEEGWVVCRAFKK
Summary of the method: as §1

GST-WRKY1(266-371) = GST-WRKY1(266-371) (Arabidopsis thaliana, UniProt Q9SI37 266-371); settings: protein: recombinant; tags: GST; dsDNA, one strand shown
Chain of GST-WRKY1(266-371) (Q9SI37 266-371): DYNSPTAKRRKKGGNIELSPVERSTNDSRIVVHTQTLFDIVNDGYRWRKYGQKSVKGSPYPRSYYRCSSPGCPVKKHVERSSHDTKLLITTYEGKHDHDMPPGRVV
Summary of the method: as §1

GST-ANAC092(1-176) = molecular target: T5, GST-ANAC092(1-176) (Arabidopsis thaliana, UniProt Q9FKA0 1-176); settings: protein: recombinant; tags: GST; chain copies: 2; dsDNA, one strand shown
T5 sequence: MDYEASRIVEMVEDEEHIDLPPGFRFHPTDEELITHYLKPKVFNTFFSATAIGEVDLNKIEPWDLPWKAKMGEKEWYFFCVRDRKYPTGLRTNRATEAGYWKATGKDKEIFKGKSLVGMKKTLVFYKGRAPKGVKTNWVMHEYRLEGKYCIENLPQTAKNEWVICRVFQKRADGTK
Summary of the method: as §1

GST-ANAC055(1-171) = molecular target: T6, GST-ANAC055(1-171) (Arabidopsis thaliana, UniProt Q9LDY8 1-171); settings: protein: recombinant; tags: GST; chain copies: 2; dsDNA, one strand shown
T6 sequence: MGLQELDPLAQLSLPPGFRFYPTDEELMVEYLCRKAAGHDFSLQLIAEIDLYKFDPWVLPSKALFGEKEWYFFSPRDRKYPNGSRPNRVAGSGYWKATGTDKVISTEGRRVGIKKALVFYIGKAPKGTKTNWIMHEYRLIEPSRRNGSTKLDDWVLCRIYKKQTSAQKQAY
Summary of the method: as §1

GST-NST2(1-184) = molecular target: T7, GST-NST2(1-184) (Arabidopsis thaliana, UniProt Q9M274 1-184); settings: protein: recombinant; tags: GST; chain copies: 2; dsDNA, one strand shown
T7 sequence: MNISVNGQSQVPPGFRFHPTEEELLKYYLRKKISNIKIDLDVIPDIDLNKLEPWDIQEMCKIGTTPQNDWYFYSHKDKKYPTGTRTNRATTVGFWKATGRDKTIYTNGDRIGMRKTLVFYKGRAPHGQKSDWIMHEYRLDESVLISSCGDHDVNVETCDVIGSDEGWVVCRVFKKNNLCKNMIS
Summary of the method: as §1

GST-NTL8 NAC domain = molecular target: T8, GST-NTL8 NAC domain (Arabidopsis thaliana, UniProt Q9XIN7 14-156); settings: protein: recombinant; tags: GST; chain copies: 2; dsDNA, one strand shown
T8 sequence: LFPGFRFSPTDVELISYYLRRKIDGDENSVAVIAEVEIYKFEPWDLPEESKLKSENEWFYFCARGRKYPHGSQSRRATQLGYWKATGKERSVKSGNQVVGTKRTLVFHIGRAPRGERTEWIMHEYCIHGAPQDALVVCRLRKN
Summary of the method: as §1

GST-ANAC019 NAC domain = molecular target: T9, GST-ANAC019 NAC domain (Arabidopsis thaliana, UniProt Q9C932 14-162); settings: protein: recombinant; tags: GST; chain copies: 2; dsDNA, one strand shown
T9 sequence: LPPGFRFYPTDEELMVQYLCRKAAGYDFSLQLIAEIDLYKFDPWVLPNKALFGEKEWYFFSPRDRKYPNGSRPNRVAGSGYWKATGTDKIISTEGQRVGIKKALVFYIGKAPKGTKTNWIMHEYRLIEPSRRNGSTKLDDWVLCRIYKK
Summary of the method: as §1

GST-NAP(1-166) = molecular target: T10, GST-NAP(1-166) (Arabidopsis thaliana, UniProt O49255 1-166); settings: protein: recombinant; tags: GST; chain copies: 2; dsDNA, one strand shown
T10 sequence: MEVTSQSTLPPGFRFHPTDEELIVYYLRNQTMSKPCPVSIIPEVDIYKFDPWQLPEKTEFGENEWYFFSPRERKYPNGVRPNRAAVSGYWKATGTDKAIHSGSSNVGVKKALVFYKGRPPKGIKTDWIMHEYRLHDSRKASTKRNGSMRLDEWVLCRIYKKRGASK
Summary of the method: as §1

GST-VND7 NAC domain = molecular target: T11, GST-VND7 NAC domain (Arabidopsis thaliana, UniProt Q9C8W9 9-158); settings: protein: recombinant; tags: GST; chain copies: 2; dsDNA, one strand shown
T11 sequence: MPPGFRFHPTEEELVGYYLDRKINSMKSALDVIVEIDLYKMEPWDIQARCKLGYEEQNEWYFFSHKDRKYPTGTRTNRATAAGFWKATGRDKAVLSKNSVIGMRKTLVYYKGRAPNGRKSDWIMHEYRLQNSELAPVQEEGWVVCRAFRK
Summary of the method: as §1

Chain of GST-NTL6(1-168) (Q9SCK6 1-168): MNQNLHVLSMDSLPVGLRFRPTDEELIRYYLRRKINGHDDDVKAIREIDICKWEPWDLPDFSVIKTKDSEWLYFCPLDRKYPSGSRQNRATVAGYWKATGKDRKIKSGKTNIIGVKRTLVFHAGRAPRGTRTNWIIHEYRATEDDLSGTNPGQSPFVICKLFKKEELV

Sequence | binding signal (GST-NTL6(1-168)) | binding signal (GST-ATAF1 NAC domain) | binding signal [1] | binding signal (GST-SND1(1-203)) | binding signal (GST-VND3 NAC domain) | binding signal (GST-WRKY1(266-371)) | binding signal (GST-ANAC092(1-176)) | binding signal (GST-ANAC055(1-171)) | binding signal (GST-NST2(1-184)) | binding signal (GST-NTL8 NAC domain) | binding signal (GST-ANAC019 NAC domain) | binding signal (GST-NAP(1-166)) | binding signal (GST-VND7 NAC domain)
TGACTCAA | 0.118 E-score | 0.0764 E-score | 0.131 E-score | 0.0975 E-score | 0.113 E-score | 0.419 E-score | – | – | – | – | – | – | –
ATAAGGAA | 0.423 E-score | 0.129 E-score | 0.217 E-score | 0.201 E-score | 0.152 E-score | – | 0.118 E-score | 0.0899 E-score | 0.136 E-score | 0.332 E-score | – | – | –
ATTAAGTA | 0.441 E-score | 0.215 E-score | 0.144 E-score | 0.267 E-score | 0.131 E-score | – | 0.0822 E-score | 0.182 E-score | 0.231 E-score | – | – | – | –
AAGGTAAG | 0.306 E-score | 0.11 E-score | 0.225 E-score | 0.2 E-score | 0.113 E-score | – | 0.0968 E-score | – | 0.144 E-score | 0.402 E-score | 0.175 E-score | – | –
CACGCGAC | – | – | 0.462 E-score | 0.351 E-score | – | 0.11 E-score | 0.421 E-score | – | 0.161 E-score | – | – | 0.0736 E-score | 0.064 E-score
ACGCGACC | – | – | 0.423 E-score | 0.367 E-score | – | 0.342 E-score | 0.283 E-score | – | 0.0828 E-score | – | 0.0639 E-score | – | 0.0778 E-score
TGAAGTCA | 0.229 E-score | – | 0.133 E-score | 0.196 E-score | 0.0873 E-score | 0.426 E-score | – | – | 0.0789 E-score | 0.165 E-score | – | – | –
CTTGACTA | – | 0.142 E-score | – | 0.0644 E-score | 0.159 E-score | 0.462 E-score | – | 0.0781 E-score | 0.0888 E-score | 0.0949 E-score | 0.0925 E-score | – | –
CCGTCAAA | – | – | – | 0.148 E-score | 0.0953 E-score | 0.409 E-score | – | – | – | – | 0.164 E-score | – | –
AAGTCATC | 0.233 E-score | – | 0.213 E-score | 0.242 E-score | – | 0.406 E-score | – | 0.0818 E-score | 0.089 E-score | 0.0978 E-score | – | 0.0606 E-score | 0.11 E-score
CACGCATA | – | – | 0.411 E-score | 0.18 E-score | 0.116 E-score | – | 0.397 E-score | 0.0626 E-score | 0.121 E-score | – | – | 0.147 E-score | –
ACTTTCCT | 0.292 E-score | 0.0923 E-score | 0.0813 E-score | 0.145 E-score | – | 0.171 E-score | – | 0.171 E-score | 0.144 E-score | 0.4 E-score | – | – | 0.121 E-score
CCCTCCCC | 0.353 E-score | 0.121 E-score | 0.308 E-score | 0.405 E-score | – | 0.0672 E-score | 0.299 E-score | – | 0.169 E-score | 0.336 E-score | 0.226 E-score | – | 0.198 E-score
GTCAAAAA | – | 0.154 E-score | 0.0617 E-score | 0.216 E-score | – | 0.442 E-score | 0.114 E-score | – | 0.121 E-score | 0.0654 E-score | 0.0995 E-score | – | 0.0546 E-score
ACCGTCAA | – | – | 0.117 E-score | 0.148 E-score | 0.126 E-score | 0.41 E-score | – | – | – | – | 0.156 E-score | 0.092 E-score | –
